Bioassay records (PubChem)
In the library only some 12% were active in any assay of this set; here they are far more common.
Pf growth 48h: P. falciparum growth inhibition at 48 hours (one generation) | 5.9% of 310,000 active | Potency, µM (series often up to 28.7 µM), for the others: top-dose activity change, negative = inhibition, usual class: inhibitors | P. falciparum luciferase growth in erythrocytes, 48 h; also: % is scaled to controls: 0 for no effect and ±100 for the full control effect
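Erythrocytes infected with P. falciparum carrying an integrated firefly luciferase reporter (2% hematocrit, 0.1% parasitemia final) were exposed to compounds in RPMI 1640 with 0.5% Albumax at 37 C, 5% CO2. Growth inhibition was scored as reduced luminescence.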
Pf growth 96h: inhibits malaria parasite growth, 96 h; P. falciparum luciferase reporter growth, 96 h; 6.9% of 320,000 active; Potency, µM (titrated, usually from 28.7 µM), inactives show at the top dose activity change, negative = inhibition, hits mostly inhibitors; also: % is scaled to controls: 0 for no effect and ±100 for the full control effect
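P. falciparum expressing integrated firefly luciferase, in erythrocytes at 2% hematocrit, 0.05% parasitemia, incubated with compounds 96 h at 37 C, 5% CO2. Growth inhibition read as loss of luminescence; two-generation exposure targets delayed-death apicoplast inhibitors.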
Sm TGR block: inhibitors of Schistosoma mansoni thioredoxin glutathione reductase | Potency, µM (doses to about 114 µM), for the others: at the top dose activity change, negative = inhibition, most hits filed as inhibitors | purified TGR, DTNB reduction, TNB absorbance 405 nm | 3% of 360,000 active; also: % is scaled to controls: 0 for no effect and ±100 for the full control effect; nearly all actives have a fitted effect of over 60% in size
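First, TGR (20 nM dispensed) and NADPH were mixed with compound. Second, a 15 min room-temperature incubation followed. Third, further NADPH and then DTNB were added to start the reaction. Finally, TNB absorbance was monitored kinetically.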
SARS PLpro yeast: blocks SARS-CoV papain-like protease in a yeast assay. 0.19% of 330,000 active. AID 485353. Potency, µM (doses to about 32.9 µM), for inactives: top-dose activity, positive = growth rescue, hits mostly activators. S. cerevisiae expressing SARS-CoV PLpro, growth rescue; calls by dose curve; also: 0% is about no effect; nearly all actives have a fitted effect of over 55% in size
The depositor's hits bear a star; [ ] = remark or other dose. Unless noted, calls follow the shape of the dose curve; as a rule, active = well fitted curve in the direction sought with a large enough effect; inconclusive = small, poorly fitted or top-dose-only effect, or another doubt; inactive = no such curve, though single readings can be large; an effect the other way counts as inactive or inconclusive. Potency is read from the fitted curve at half-maximal effect.

Screening Cc1ccc2[nH]c(=O)c(CN(CCCN3CCOCC3)C(=O)Nc3ccc(Cl)cc3)cc2c1 returned Pf growth 48h 3.7µM*, Pf growth 96h 0% and SARS PLpro yeast 4%.
For CCOc1cc(CNCCCN2CCOCC2)cc(Cl)c1OCC(=O)NC(C)(C)C the results were Pf growth 48h inconclusive, Pf growth 96h 225%, Sm TGR block -3% and SARS PLpro yeast 0%.
`COc1cc(CCN2C(=O)c3cccc4cccc(c34)C2=O)c(S(=O)(=O)N2CCCCCC2)cc1OC` gave Pf growth 48h inconclusive, Pf growth 96h 2.3µM*, Sm TGR block 7% and SARS PLpro yeast 3%.
`Cc1ccc(NC(=O)CCN2C(=O)c3ccccc3Sc3ncccc32)cc1` gave Pf growth 48h -24%, Pf growth 96h inconclusive, Sm TGR block 13µM* and SARS PLpro yeast 1%.
For COC(=O)c1ccc(/C=C/C(=O)c2ccc(OC)cc2)cc1 the results were Pf growth 48h 10%, Pf growth 96h -20%, Sm TGR block 4% and SARS PLpro yeast 1%.
CCCCCSc1nc2c(c(=O)[nH]c(=O)n2C)n1C(C)C was read as Pf growth 48h inconclusive, Pf growth 96h 12µM*, Sm TGR block -2% and SARS PLpro yeast -5%.
For NS(=O)(=O)c1cccc(NC(=S)NC(=O)c2cccc([N+](=O)[O-])c2)c1 the results were Pf growth 48h 27%, Pf growth 96h 5%, Sm TGR block 16µM* and SARS PLpro yeast 1%.
O=C(OC(C(=O)Nc1ccc(Cl)cc1C(F)(F)F)c1ccccc1)C1=COCCO1 (stereo not drawn) was read as Pf growth 48h -3%, Pf growth 96h inconclusive, Sm TGR block -2% and SARS PLpro yeast -10%.
CCCc1cc(=O)[nH]c(SCC(=O)NCc2ccc3c(c2)OCO3)n1 was read as Pf growth 48h 4%, Pf growth 96h 12µM*, Sm TGR block 1% and SARS PLpro yeast -2%.
For CCN(CC)c1ccc(/C=C(\C#N)c2nc(-c3cccs3)c(NC(C)=O)s2)cc1 the results were Pf growth 48h 13µM*, Pf growth 96h 7.4µM*, Sm TGR block -1% and SARS PLpro yeast -3%.
Screening CCCn1c(=O)c2sccc2n2c(CCCC(=O)Nc3ccc(Oc4ccc(Cl)cc4)cc3)nnc12 returned Sm TGR block 6%.
Screening Cc1cccc(CS(=O)(=O)Cc2ccc(C(=O)NC3CCCC3)o2)c1 returned Pf growth 48h inconclusive, Pf growth 96h 1%, Sm TGR block -30% and SARS PLpro yeast 23%.
Screening CCOC(=O)C1CCCN(C(=O)c2cc3c(=O)n(C)c4ccccc4c3n2C)C1 (stereo not drawn) returned Pf growth 96h 8.3µM*, Sm TGR block 5% and SARS PLpro yeast 5%.
Screening COc1ccc(/C=C2\SC(=O)N(CCNC(=O)Cc3coc4cc(C)ccc34)C2=O)cc1OC returned Pf growth 48h inconclusive, Pf growth 96h 7.4µM*, Sm TGR block -16% and SARS PLpro yeast 11%.
For O=C(O)CCc1ccc(-c2cccs2)o1 the results were Pf growth 48h 3%, Sm TGR block 0.71µM* and SARS PLpro yeast -15%.
Screening CC#CC#Cc1cccc(=O)o1 returned Pf growth 48h 12µM*, Pf growth 96h 10µM*, Sm TGR block 20µM* and SARS PLpro yeast -1%.
CCOC(=O)c1ccccc1NC(=O)C1CC(=O)N(C(C)(C)C)C1 (stereo not drawn) was read as Pf growth 48h 4%, Pf growth 96h 24%, Sm TGR block -14% and SARS PLpro yeast -4%.
O=C(Cc1nc(-c2ccc([N+](=O)[O-])cc2)cs1)Nc1ccccc1 was read as Pf growth 48h -15%, Pf growth 96h -5%, Sm TGR block -8% and SARS PLpro yeast -9%.
Screening N#CC(C#N)=C1C=CC=CN1/C(=C\c1ccco1)C(=O)c1ccc(Cl)cc1 returned Pf growth 48h inconclusive, Pf growth 96h inconclusive, Sm TGR block 1.4µM* and SARS PLpro yeast 14%.
`COc1ccc(-c2ccc(/C=N/N3C(=O)C4C5C=CC(C6CC56)C4C3=O)o2)c([N+](=O)[O-])c1` (stereo not drawn) gave Pf growth 48h 0%, Pf growth 96h 22%, Sm TGR block -14% and SARS PLpro yeast -16%.
COc1cccc(NC(=S)N/N=C2\CC3CCC2(C)C3(C)C)c1 (stereo not drawn) was read as Pf growth 48h 10µM*, Pf growth 96h inconclusive, Sm TGR block 78% and SARS PLpro yeast 1%.
CCOc1ccc(S(=O)(=O)N2CCC(C(=O)NC3CC3)CC2)cc1C was read as Pf growth 48h inconclusive, Pf growth 96h -3%, Sm TGR block 3% and SARS PLpro yeast -1%.
